Results published in PubChem BioAssay (Tox21).
Several values for one entry are separate records, joined by “and”; a condition that tells them apart may be missing. Equal values may be shown once. Inconclusive results are not listed. A call without a number means that no potency is given here. Values without a mark were called inactive. Activity calls are given as the source filed them. The call rests on the fitted dose curve.

Experiment: qHTS assay to identify small molecule antagonists of the sonic hedgehog signaling (Shh) pathway (AID 1259369); further: nearly all actives have a fitted effect of over 45% in size
Details: NIH/3T3 Gli1-Luc reporter, Shh antagonist, luminescence 24 h; series mostly up to 92.4 µM
From the text: U.S. Tox21 Program National Center for Advancing Translational Sciences [NCATS] NIH Chemical Genomics Center [NCGC] U.S. Environmental Protection Agency [EPA] National Institutes of Environmental Health Sciences [NIEHS] National Toxicology Program [NTP] U.S. Food and Drug Administration [FDA] Tox21 Assay Overview: The sonic hedgehog (Shh) pathway is essential for normal embryonic development. Dysregulation of the Shh pathway can cause severe developmental defects in organs. Therefore chemicals that interfere with the pathway are potential developmental toxicants. A cell line designated 3T3Gli1-Luc (DMB/OARSA/CFSAN/FDA, Laurel, MD), a NIH/3T3 derived clone containing stably integrated Gli1-Luc reporter is used to detect chemical interference of the Shh pathway, by changes in the expression of the firefly Luc gene under the control of the Gli1 transcriptional response element. This cell line was used to screen Tox21 libraries for identifying and prioritizing the potential developmental toxicants that interfere Shh pathway. Conditioned medium-stimulated mode was used to screen for chemicals inhibiting Shh signaling.
Tox21 Assay Protocol Summary: 3T3 Gli1-Luc cells were dispensed at 2,000 per well in 5uL of culture medium into white solid bottom 1536-well plates (Greiner Bio-One, Monroe, NC) using a Multidrop Combi (Thermo Scientific, Waltham, MA) dispenser. The assay plates were incubated at 37 C and 5% CO2 for 4hr, and then 23nL of compounds dissolved in DMSO and positive control were transferred using a Pintool station (Wako, San Diego, CA). The compound transfer was followed by the addition of 1ul conditioned medium or assay buffer using two separate tips of Flying Reagent Dispenser (FRD, Aurora Discovery, San Diego, CA). The assay plates were incubated at 37C and 5% CO2 for 24hr. For luciferase read, 4uL of Amplite Luciferase reporter gene assay reagent (AAT Bioquest, Inc. Sunnyvale, CA) was added to each well of the assay plates using FRD and incubated at room temperature for 30min. The luminescence signal was measured using a ViewLux plate reader (Perkin Elmer, Shelton, CT).
Potency means the concentration at half of the fitted maximal effect.

Row | SMILES | activity change, negative = inhibition | Potency
1 | O=S(=O)(O)c1cc(S(=O)(=O)O)c2ccc3c(S(=O)(=O)O)cc(S(=O)(=O)O)c4ccc1c2c43 | 2.19% [at 19 µM] | –
2 | OCCC(O)CO (stereo not given) | – | inactive
3 | C=C/C=C/C=C/CCCCC | -23.5% [at 19 µM] | –
4 | CCCCCCOc1cc(C)c(O)c(C)c1C | – | 61.9 µM (active)
5 | COc1ccc(-n2nc(CCC(=O)N(C)O)cc2-c2ccc(Cl)cc2)cc1 | – | 8.41 µM (active)
6 | N[C@@H](CSSC[C@H](N)C(=O)O)C(=O)O | – | 0.335 µM (active)
7 | CCO[Si](CCCSSSSCCC[Si](OCC)(OCC)OCC)(OCC)OCC | – | inactive
8 | CCC(=O)CC(C)CC (stereo not given) | 19.5% [at 0.349 µM] | –
9 | CC1=C(/C=C/C(C)=C/C=C/C(C)=C/C(=O)Nc2ccc(O)cc2)C(C)(C)CCC1 | – | 14 µM (active) and 11.9 µM (active)
10 | CCCC(=O)OCC(COC(=O)CCC)OC(=O)CCC | – | inactive
11 | CCCCCCS | – | inactive
12 | CC(=O)C=O | – | inactive
13 | CNC(=S)NN | – | 3.44 µM (active)
14 | CC1CNCC(C)O1 (stereo not given) | – | inactive
15 | CS(C)(=O)=O | – | inactive
16 | [O]=[Zr] | – | inactive
17 | CCCOc1sc(C(=O)N2CCC(c3cc(CN)ccc3F)CC2)c(C)c1Br | – | inactive
18 | CCC1(c2cnc[nH]2)Cc2ccccc2C1 | – | inactive
19 | C=C[C@](C)(O)CC[C@@H]1[C@@]2(C)CCCC(C)(C)[C@@H]2CC[C@@]1(C)O | – | 61.1 µM (active)
20 | Cc1cncc(C)c1 | – | inactive

Row | SMILES | activity change, negative = inhibition | Potency
21 | CC(C)=CCCC(C)CCOC(=O)C(C)C (stereo not given) | – | inactive
22 | C/C=C/C(=O)Oc1c(CCCCCC(C)C)cc([N+](=O)[O-])cc1[N+](=O)[O-] | – | 2.17 µM (active)
23 | c1ccc(Nc2cccc3ccccc23)cc1 | – | 30.6 µM (active)
24 | Clc1cc(Cl)c(-c2c(Cl)c(Cl)cc(Cl)c2Cl)cc1Cl | – | inactive
25 | O=C(NO)c1ccccc1 | – | 29.2 µM (active)
26 | Cc1ccc(-n2[nH]c(C)c(N=Nc3cccc(-c4cccc(C(=O)O)c4)c3O)c2=O)cc1C | – | inactive
27 | COc1ccc2sc(C(=O)Nc3nnn[nH]3)c(OC(C)C)c2c1 | – | 6.83 µM (active)
28 | O=C[C@H](O)[C@H](O)[C@H](O)CO | – | inactive
29 | c1ccc2c(c1)CCC2 | – | inactive
30 | ClC/C=C\CCl | – | inactive
31 | CCN=C1C=CC(=C(c2ccc(N(CC)CC)cc2)c2ccc(N(CC)CC)cc2)c2ccccc21 | – | 0.0963 µM (active)
32 | CCCCCCCCCCOCC(O)CN (stereo not given) | – | 11.9 µM (active)
33 | CC(C)=C1CC[C@@H](C)CC1=O | – | inactive
34 | OCCCS | – | inactive
35 | CCCCCCCCCCCCCCNCCO | – | inactive
36 | OCCCCl | – | inactive
37 | CCCCC(CC)COC(=O)c1ccc(O)cc1 (stereo not given) | – | 43.3 µM (active)
38 | CN(C)CCN1CCOCC1 | – | inactive
39 | CC(C)(C)CC(C)(C)c1ccccc1O | – | 27.4 µM (active)
40 | CCOCOCC | – | inactive
